D1 potentiator = potentiators of human D1 dopamine receptor. P21728. HEK293 TREx D1 cells, calcium flux, dopamine EC20 potentiation. potentiation, % at 10 µM. actives 0.036% (n = 360,000); in the data active means potentiation above about 30%; further: 0% is about no effect
Target sequence (P21728 whole entry, looked up): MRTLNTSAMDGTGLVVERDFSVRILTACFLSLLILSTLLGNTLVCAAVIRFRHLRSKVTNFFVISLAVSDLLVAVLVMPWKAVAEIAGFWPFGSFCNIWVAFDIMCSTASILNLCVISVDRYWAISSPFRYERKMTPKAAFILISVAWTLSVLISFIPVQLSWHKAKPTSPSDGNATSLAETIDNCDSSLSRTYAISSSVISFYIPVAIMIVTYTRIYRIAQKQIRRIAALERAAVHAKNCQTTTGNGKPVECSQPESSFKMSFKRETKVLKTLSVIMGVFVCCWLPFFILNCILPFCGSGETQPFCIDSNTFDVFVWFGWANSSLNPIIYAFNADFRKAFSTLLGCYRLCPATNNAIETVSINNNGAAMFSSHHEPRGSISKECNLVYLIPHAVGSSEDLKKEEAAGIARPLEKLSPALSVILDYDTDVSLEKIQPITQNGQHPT
D1 ag = human D1 receptor agonism | P21728 | HEK293 T-REx D1 cells, calcium flux, agonist mode | activation, % at 2 µM | actives 1% (n = 360,000); further: 0% is about no effect
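Tetracycline-induced HEK293 TREx D1 cells, force-coupled to calcium signalling, were dye-loaded with a no-wash calcium kit. Compound was pin-added after a 10 s baseline. Fluorescence was read kinetically at 1 cycle/s for 180 s, with calcium rises flagged as agonism.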
TRHR PAM = TRH receptor (human) allosteric enhancement. P34981. TRHR cells, fluo-8 calcium fluorescence, EC20 TRH enhancement. enhancement, % at 2 µM. actives 0.66% (n = 360,000); in the data active means enhancement above about 30%; further: 0% is about no effect
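Enhancer read-out: after compound pinning and an initial kinetic agonist-mode read, an EC20 of TRH (10 nM final) was injected and fluo-8 calcium signal (Ex 480/Em 530) followed at 1 s/cycle for 100 cycles in TRHR-expressing cells.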
TRHR ag = TRH receptor (human) agonism | TRHR cells, calcium flux fluo-8, FDSS agonist mode | activation, % at 2 µM | actives 0.18% (n = 360,000) | AID 493084; further: 0% is about no effect
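TRHR-expressing cells, plated overnight in medium with 10% serum, were loaded with fluo-8 calcium dye at room temperature. After a 10 s baseline, library compound was pin-added and calcium release was recorded kinetically (ex 480/em 530) as agonist response.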
D1 antag = human D1 dopamine receptor antagonism | HEK293 TREx D1 cells, calcium flux, dopamine EC80; hits give low values | actives 3.2% (n = 360,000) | P21728 | AID 504652 | activity change, negative = inhibition, % at 10 µM; in the data active means activity change below about -30%; further: on the % scale 0 is the no-effect control and ±100 the full control effect
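Using tetracycline-induced force-coupled D1 Hek293 cells and a calcium dye, signals were followed for 180 s after compound, then for 180 s after EC80 dopamine, to detect inhibitors.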
Starred values were filed as active, the others as inactive; . = no result given; ! = not confirmed by another sample. A selection: hits, their analogues and other compounds. The true share with any hit is near 4.6%. Unless noted, no stated cut-off is given here; in the data, active means activation above about 30%; inactive means the rest.

SMILES	D1 potentiator	D1 ag	TRHR PAM	TRHR ag	D1 antag
CC1(C)C(c2ccc(Cl)cc2)=[N+]([O-])C2(CCCC/C2=N\O)N1O (stereo unspecified)	-7	3	5	0	-87*
COc1cc(Cl)c(C)cc1NC(=O)c1cc(S(=O)(=O)N2CCCC2)ccc1F	0	-2	5	-1	-1
O=C(NCCCN1CCCC1=O)C(=O)Nc1cccc(F)c1	-6	7	6	0	-44*
Cc1c(Cl)cccc1NC(=O)COCc1cc(-c2ccc3c(c2)OCO3)on1	5	13	10	1	-2
O=C(NC1CCCN(Cc2ccc(Cl)cc2)C1)C1CCC1 (stereo unspecified)	-3	2	31*	-2	-7
COc1ccccc1NC(=O)COC(=O)c1ccc(N2CCCC2=O)cc1	0	4	0	0	-31*
O=C1C(=O)N(Cc2cccnc2)C(c2cccc(F)c2)/C1=C(/O)c1ccc2c(c1)OCO2 (stereo unspecified)	-10	2	-4	2	-62*
Cc1sc2ncn(CC(=O)NCCCOC(C)C)c(=O)c2c1S(=O)(=O)N1CCN(c2ncccn2)CC1	-14	1	-3	0	-64*
CCOC(=O)CC1(NC(=O)c2cc(COc3ccc(F)c(F)c3)on2)CCCCC1	-2	31*	1	2	32
CC(=O)Nc1cccc(OCC(O)Cn2c(C)nc3ccccc32)c1 (stereo unspecified)	-4	0	-3	0	-69*
CCCCOc1ccc(C2=NC(c3ccncc3)=Nc3ccc(Br)cc3N2)cc1	1	0	-3	-1	6
CS(=O)(=O)NN1C(=O)c2ccccc2NC1c1ccccc1O (stereo unspecified)	-4	0	-5	0	-13
COc1cccc2cc(C(=O)N(C)C3CCN(C)CC3)c(=O)oc12	-10	1	5	1	-39*
O=C(O)CCc1ccc(-c2ccc(Cl)cc2)n1-c1cccc(C(F)(F)F)c1	-1	11	6	0	-13
COCCCN(CCC#N)C(=O)c1c(-c2c(Cl)cccc2Cl)noc1C	0	2	-3	0	-10
Cc1nc2c(-c3ccccc3)c(C)nn2c(C)c1CCC(=O)N1CCN(c2ccccc2)CC1	-2	0	3	0	3
COc1ccccc1N1CCN(C2CCCN(C(=O)Cn3cccn3)C2)CC1 (stereo unspecified)	2	2	6	1	9
CCN(CC)c1ccc(/C=N/Nc2nc3ccccc3[nH]2)cc1	-2	1	2	0	-62*
CCOC(=O)Cc1csc(NC(=S)NC(=O)c2ccccc2)n1	-6	9	3	8	9
COc1ccc(C(=O)Nc2ccc(NC(=O)c3cccs3)cn2)cc1	-8	17	4	1	-35*
CCCCn1cc(S(=O)(=O)c2ccc(OC)cc2)c(=O)c2cc(F)c(N3CCOCC3)cc21	-3	-1	15	0	-2
CC(C)(C)NC(=O)NC(=O)CSc1ncccn1	-8	4	-6	1	-35*
Cc1cc(-c2ccccc2)nc(SC(C(=O)O)c2ccccc2)n1 (stereo unspecified)	-7	2	7	0	-13
COc1ccc(-n2c(SCC(=O)Nc3ccc(C)cc3)nc(O)c(Cc3ccccc3)c2=O)cc1	1	6	3	0	-51*
Cc1cc(OCC(=O)NC(C)C)cc(C)c1Cl	-5	6	0	-1	-31*
SMILES	D1 potentiator	D1 ag	TRHR PAM	TRHR ag	D1 antag
CC(=O)N1CCc2cc(Br)cc(S(=O)(=O)CCC(=O)N3CCN(c4ccccc4Cl)CC3)c21	0	0	-2	0	-6
O=c1c2ccccc2nc(/C=C/c2ccc(O)cc2)n1CCc1ccccc1	-7	3	-5	2	-41*
Cn1nnnc1Sc1ncnc2scc(-c3cccc([N+](=O)[O-])c3)c12	1	4	-12	-2	1
COC1=C/C(=C/c2c(N)n3cc(C)sc3nc2=O)C=CC1=O	-4	30*	15	9	5
CCOC(=O)c1c(NC(=O)CN2C(=O)NC3(CCCC3)C2=O)sc(C)c1CC	-3	5	-1	2	-6
CN(C)CCNC(=O)Cn1c(=O)c2cccn2c2ccc(F)cc21	-5	37*!	0	1	5
Cc1ccc2nc3c(cc(C(=O)NCc4ccco4)c(=N)n3C3CCCC3)c(=O)n2c1	.	39*	-1	8	9
COC(=O)c1sc2cccc(F)c2c1S(=O)(=O)N1CCN(c2ccc(F)cc2)CC1	-1	2	0	0	6
